# Laboratory results reported in PubChem BioAssay (Tox21).
# Several values for one entry are separate records, joined by “and”; a condition that tells them apart may be missing. Identical values can stand only once. Records with an inconclusive call do not appear. A call without a number means that no potency is given here. Some compounds were tested as several samples or in several runs, with calls that do not always agree. Activity calls are given as the source filed them. Calls come from the whole dose curve; as a rule, active = well fitted curve in the direction sought with a large enough effect in the repeat runs; inconclusive = weak or mixed curves; inactive = no such curve, though single readings can be large; an effect the other way counts as inactive or inconclusive.
# How the values were obtained:
# [1] = A CellTox Green Cytotoxicity Assay to monitor cytotoxicity in HEK293 cells - 40 hour (AID 1224871); note: nearly all actives have a fitted effect of over 45% in size; note: potency is the fitted concentration of half-maximal effect
# In short: (§1)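 Homogeneous no-lysis format: HEK293 cell suspension mixed with CellTox Green reagent, seeded, incubated 5 h at 37 C/5% CO2, then dosed by pintool with compound in DMSO.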
# [2] = qHTS RealTime-Glo MT Cell Viability Assay in HEK293 cells - 40 hour (AID 1224874); details: RealTime-Glo luminescence; max response: stronger effect = lower value; note: nearly all actives have a fitted effect of over 50% in size; note: potency is the fitted concentration of half-maximal effect
# In short: (§2)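 Measured as luminescence from the same continuously cultured HEK293 wells at successive time points (0, 8, 16, 24, 32, 40 h) after compound addition. Reagent present from seeding; dosing at 5 h; incubation 37 C.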
# [3] = A CellTox Green Cytotoxicity Assay to monitor cytotoxicity in HEK293 cells - 24 hour (AID 1224875); note: series mostly up to about 77 µM; nearly all actives have a fitted effect of over 45% in size
# In short: as §1
# [4] = qHTS RealTime-Glo MT Cell Viability Assay in HepG2 cells - 32 hour (AID 1224877); note: nearly all actives have a fitted effect of over 55% in size; note: potency is the fitted concentration of half-maximal effect
# In short: (§3)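 Real-time, nonlytic viability: 600 HepG2 cells/well mixed with NanoLuc enzyme plus prosubstrate; 5 h settle, compound (DMSO) added by pintool; luminescence monitored over 40 h at 37 C.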
# [5] = A CellTox Green Cytotoxicity Assay to monitor cytotoxicity in HepG2 cells - 24 hour (AID 1224878); note: nearly all actives have a fitted effect of over 45% in size; note: potency is the fitted concentration of half-maximal effect
# In short: (§4)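 Fluorescent DNA-binding dye, 600 HepG2 cells/well, 5 h preincubation then compound in DMSO; same plates read at 0–40 h, 37 C.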
# [6] = A CellTox Green Cytotoxicity Assay to monitor cytotoxicity in HepG2 cells - 40 hour (AID 1224879); note: nearly all actives have a fitted effect of over 40% in size; note: potency is the fitted concentration of half-maximal effect
# In short: as §4
# [7] = qHTS RealTime-Glo MT Cell Viability Assay in HEK293 cells - 0 hour (AID 1224880); note: top concentration of the series differs between compounds; nearly all actives have a fitted effect of over 45% in size
# In short: as §2
# [8] = A CellTox Green Cytotoxicity Assay to monitor cytotoxicity in HEK293 cells - 32 hour (AID 1224881); note: nearly all actives have a fitted effect of over 40% in size; note: potency is the fitted concentration of half-maximal effect
# In short: as §1
# [9] = A CellTox Green Cytotoxicity Assay to monitor cytotoxicity in HepG2 cells - 0 hour (AID 1224882); note: nearly all actives have a fitted effect of over 35% in size
# In short: as §4
# [10] = A CellTox Green Cytotoxicity Assay to monitor cytotoxicity in HepG2 cells - 32 hour (AID 1224883); note: nearly all actives have a fitted effect of over 50% in size; note: potency is the fitted concentration of half-maximal effect
# In short: as §4
# [11] = A CellTox Green Cytotoxicity Assay to monitor cytotoxicity in HEK293 cells - 8 hour (AID 1224884); note: nearly all actives have a fitted effect of over 35% in size; note: potency is the fitted concentration of half-maximal effect
# In short: as §1
# [12] = qHTS RealTime-Glo MT Cell Viability Assay in HepG2 cells - 16 hour (AID 1224885); note: nearly all actives have a fitted effect of over 50% in size; note: potency is the fitted concentration of half-maximal effect
# In short: as §3
# [13] = qHTS RealTime-Glo MT Cell Viability Assay in HEK293 cells - 8 hour (AID 1224887); note: nearly all actives have a fitted effect of over 50% in size; note: potency is the fitted concentration of half-maximal effect
# In short: as §2
# [14] = A CellTox Green Cytotoxicity Assay to monitor cytotoxicity in HEK293 cells - 16 hour (AID 1224888); note: nearly all actives have a fitted effect of over 35% in size
# In short: as §1
# [15] = qHTS RealTime-Glo MT Cell Viability Assay in HepG2 cells - 0 hour (AID 1224889); note: nearly all actives have a fitted effect of over 50% in size
# In short: as §3
# [16] = A CellTox Green Cytotoxicity Assay to monitor cytotoxicity in HepG2 cells - 8 hour (AID 1224890); note: nearly all actives have a fitted effect of over 45% in size; note: potency is the fitted concentration of half-maximal effect
# In short: as §4
# [17] = qHTS RealTime-Glo MT Cell Viability Assay in HEK293 cells - 16 hour (AID 1224872); note: nearly all actives have a fitted effect of over 50% in size; note: potency is the fitted concentration of half-maximal effect
# In short: (§5)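 Cells + reagent dispensed (600 cells/well, HEK293) → 5 h at 37 C/5% CO2 → 23 nL compound in DMSO pinned → 40 h at 37 C → luminescence read at 0, 8, 16, 24, 32, 40 h.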
# [18] = qHTS RealTime-Glo MT Cell Viability Assay in HepG2 cells - 8 hour (AID 1224873); note: nearly all actives have a fitted effect of over 55% in size; note: potency is the fitted concentration of half-maximal effect
# In short: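 Real-time viability: cells seeded at 600 per well together with NanoLuc and cell-permeant prosubstrate, compounds added after 5 h incubation. Luminescence tracked at 0, 8, 16, 24, 32 and 40 h of exposure.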
# [19] = qHTS RealTime-Glo MT Cell Viability Assay in HEK293 cells - 24 hour (AID 1224886); note: nearly all actives have a fitted effect of over 50% in size; note: potency is the fitted concentration of half-maximal effect
# In short: as §5
# [20] = A CellTox Green Cytotoxicity Assay to monitor cytotoxicity in HepG2 cells - 16 hour (AID 1224876); note: nearly all actives have a fitted effect of over 45% in size; note: potency is the fitted concentration of half-maximal effect
# In short: as §4
structure (smiles),measurement,setting,value
CCCCCCCCn1cc[n+](C)c1,Potency,[1],19.4 µM (active) and 49.5 µM (active)
same,Potency,[2],3.46 µM (active) [middle of 4 runs]
same,Potency,[3],inactive
same,Potency,[4],inactive
same,Potency,[5],inactive
same,Potency,[6],inactive
same,outcome,[7],inactive
same,Potency,[8],21.7 µM (active) and inactive
same,Potency,[9],inactive
same,Potency,[10],inactive
same,Potency,[11],inactive
same,Potency,[12],inactive
same,Potency,[13],inactive
same,Potency,[14],inactive
same,Potency,[15],inactive
same,Potency,[16],inactive
COc1ccccc1N,Potency,[1],inactive
same,Potency,[17],inactive
same,max response,[2],3.5% (inactive) [middle of 4 runs]
same,Potency,[3],inactive
same,Potency,[4],inactive
same,Potency,[5],inactive
same,Potency,[6],inactive
same,outcome,[7],inactive
same,Potency,[8],inactive
same,Potency,[9],inactive
same,Potency,[10],inactive
same,Potency,[11],inactive
same,Potency,[12],inactive
same,Potency,[13],inactive
same,Potency,[14],inactive
same,Potency,[15],inactive
same,Potency,[16],inactive
O=C(O)C(Cl)Cl,Potency,[1],inactive
same,Potency,[17],inactive
same,max response,[2],5.65% (inactive) [middle of 4 runs]
same,Potency,[3],inactive
same,Potency,[4],inactive
same,Potency,[5],inactive
same,Potency,[6],inactive
same,outcome,[7],inactive
same,Potency,[8],inactive
same,Potency,[9],inactive
same,Potency,[10],inactive
same,Potency,[11],inactive
same,Potency,[12],inactive
same,Potency,[13],inactive
same,Potency,[14],inactive
same,Potency,[15],inactive
same,Potency,[16],inactive
CCCCCCCCCCCC(=O)O,Potency,[1],inactive
same,Potency,[17],inactive
same,max response,[2],0.697% (inactive) and -0.0798% (inactive) and 0.587% (inactive)
same,Potency,[3],inactive
same,Potency,[4],inactive
same,Potency,[5],inactive
same,Potency,[6],inactive
same,outcome,[7],inactive
same,Potency,[8],inactive
same,Potency,[9],inactive
same,Potency,[10],inactive
same,Potency,[11],inactive
same,Potency,[12],inactive
same,Potency,[13],inactive
same,Potency,[14],inactive
same,Potency,[15],inactive
same,Potency,[16],inactive
C=CCOC(Cn1ccnc1)c1ccc(Cl)cc1Cl (stereo unspecified),Potency,[1],55.1 µM (active) and inactive
same,Potency,[17],43.8 µM (active)
same,Potency,[2],17.4 µM (active) and 38.9 µM (active)
same,Potency,[4],inactive
same,Potency,[5],49.1 µM (active)
same,Potency,[6],49.1 µM (active)
same,outcome,[7],inactive
same,Potency,[8],55.1 µM (active) and inactive
same,Potency,[9],inactive
same,Potency,[10],49.1 µM (active) and 54.9 µM (active)
same,Potency,[11],inactive
same,Potency,[12],inactive
same,Potency,[13],inactive
same,Potency,[14],inactive
same,Potency,[15],inactive
same,Potency,[16],inactive
CCCCCCCCCCCCn1cc[n+](C)c1,Potency,[18],49.4 µM (active) and inactive
same,max response,[2],14.2% (inactive)
same,outcome,[7],inactive
same,Potency,[9],inactive
same,Potency,[11],inactive and 55.9 µM (active)
same,Potency,[13],inactive
same,Potency,[15],inactive
same,Potency,[16],44 µM (active) and inactive
CCCC[N+]1(C)CCCCC1,Potency,[1],inactive
same,Potency,[17],inactive
same,max response,[2],-0.0247% (inactive) [middle of 5 runs]
same,Potency,[3],inactive
same,Potency,[4],inactive and 48.8 µM (active)
same,Potency,[5],inactive
same,Potency,[6],inactive
same,outcome,[7],inactive
same,Potency,[8],inactive
same,Potency,[9],inactive
same,Potency,[10],inactive
same,Potency,[11],inactive and 55.7 µM (active)
same,Potency,[12],inactive
same,Potency,[19],inactive
same,Potency,[13],inactive
same,Potency,[14],inactive
same,Potency,[15],inactive
same,Potency,[16],inactive
Oc1ccccc1-c1ccccc1,Potency,[1],inactive
same,Potency,[17],inactive
same,max response,[2],-9.5% (inactive) [middle of 4 runs]
same,Potency,[3],inactive
same,Potency,[20],inactive
same,Potency,[4],inactive
same,outcome,[7],inactive
same,Potency,[8],inactive
same,Potency,[9],inactive
same,Potency,[11],inactive
same,Potency,[12],inactive
same,Potency,[13],inactive
same,Potency,[14],inactive
same,Potency,[15],inactive
same,Potency,[16],inactive
Cc1cc(Cl)ccc1OCC(=O)O,Potency,[1],inactive
same,Potency,[17],inactive
same,max response,[2],23.3% (inactive) and 12.2% (inactive) and 10.9% (inactive)
same,Potency,[3],inactive
same,Potency,[4],inactive
same,Potency,[5],inactive
same,Potency,[6],inactive
same,outcome,[7],inactive
same,Potency,[8],inactive
same,Potency,[9],inactive
same,Potency,[10],inactive
same,Potency,[11],inactive
same,Potency,[12],inactive
same,Potency,[13],inactive
same,Potency,[14],inactive
same,Potency,[15],inactive
same,Potency,[16],inactive
CCCCCCCCCCCCOS(=O)(=O)O,Potency,[17],inactive
same,Potency,[20],49 µM (active) and inactive
same,Potency,[4],inactive
same,Potency,[5],49 µM (active) and inactive
same,Potency,[6],49 µM (active) and inactive
same,outcome,[7],inactive
same,Potency,[9],inactive
same,Potency,[10],inactive
same,Potency,[11],48.3 µM (active) and inactive
same,Potency,[12],inactive
same,Potency,[13],inactive
same,Potency,[15],inactive
same,Potency,[16],inactive
CCCCCCCCCCn1cc[n+](C)c1,Potency,[17],inactive and 346 nM (active)
same,Potency,[3],inactive
same,Potency,[4],inactive
same,Potency,[5],44.1 µM (active) and inactive
same,Potency,[6],44.1 µM (active) and 48.9 µM (active)
same,outcome,[7],inactive
same,Potency,[8],inactive
same,Potency,[9],inactive
same,Potency,[10],44.1 µM (active) and 54.9 µM (active)
same,Potency,[11],inactive
same,Potency,[12],inactive
same,Potency,[19],389 nM (active)
same,Potency,[13],inactive and 1.74 µM (active)
same,Potency,[14],inactive
same,Potency,[15],inactive
same,Potency,[16],inactive
Oc1cccc2cccnc12,Potency,[17],inactive
same,Potency,[2],13.9 µM (active) and 23.3 µM (active) and 12.7 µM (active)
same,max response,[2],-0.234% (inactive)
same,Potency,[3],inactive
same,Potency,[20],inactive and 6.16 µM (active)
same,Potency,[4],inactive and 3.09 µM (active)
same,outcome,[7],inactive
same,Potency,[8],17.5 µM (active) and 6.16 µM (active) and inactive
same,Potency,[9],inactive
same,Potency,[11],inactive
same,Potency,[12],inactive and 3.89 µM (active)
same,Potency,[19],5.49 µM (active) and inactive
same,Potency,[13],inactive
same,Potency,[14],inactive
same,Potency,[15],inactive
same,Potency,[16],inactive
